The source of these data is PubChem BioAssay (NCATS).

Records with an inconclusive call do not appear. Activity calls are given as the source filed them. Calls come from the whole dose curve; as a rule, active = well fitted inhibition curve with a large enough effect; inconclusive = small, poorly fitted or top-dose-only effect; inactive = flat fitted curve, though single readings scatter.

Holding throughout (test): qHTS profiling for inhibitors of Plasmodium falciparum proliferation (AID 504749); note: nearly all actives have a fitted effect of over 60% in size
Common to all, as to conditions: P. falciparum in erythrocytes, SYBR Green DNA, 72 h; series mostly up to 28.7 µM
On the technique in general: qHTS replaces the single test concentration by a dilution series.

One test relates to AA1029. The gist of the method: (§1)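 Fluorescence of SYBR Green-bound parasite DNA, read at 485/535 nm, served as the growth measure. Infected erythrocytes were cultured with compound 72 h; artemisinin (0.29 uM) and DMSO wells defined the normalization range.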
A further test concerns ATS95. The essentials: as §1
Another test concerns C2A. The gist of the method:
as §1

The test system of the next test is CP211. The gist of the method:
as §1

The test system of the next test is CP215. The gist of the method: as §1
Another test has as its system CP217. The gist of the method:
as §1

For a further test, the system named is CP256. The gist of the method:
as §1

For another test, the system named is CP262. The essentials: as §1
Another test deals with CP266. The essentials: as §1
The next test has as its system CP269. The gist of the method:
as §1

In the next test the test system is CP325. The gist of the method: as §1
The next test relates to CP329. The essentials: as §1
The next test deals with DIV14. The essentials:
as §1

The subject of the next test is DIV17. The essentials: as §1
In the next test the test system is ECU. The essentials: as §1
A further test concerns N140. The essentials: as §1
The subject of a further test is P93_24. The gist of the method:
as §1

In a further test the test system is PAD. The essentials: as §1
A further test has as its system SC27B. The gist of the method: as §1
Another test has as its system TAB165. The gist of the method:
as §1
Potency is the fitted concentration of half-maximal effect.

As to `C[C@@H]1O[C@@H](O[C@H]2C[C@@H](O)[C@@]3(CO)[C@H]4[C@H](O)C[C@]5(C)[C@@H](C6=CC(=O)OC6)CC[C@]5(O)[C@H]4CC[C@@]3(O)C2)[C@@H](O)[C@H](O)[C@H]1O`, the Potency result in the test on AA1029, in the test with ATS95, in the test with C2A, with CP211, in the test with CP215 and in the test with CP217 was “inactive” in each case. The Potency result in the test on CP256, with CP262, in the test on CP266, with CP269, in the test with CP325 and with CP329 was “inactive” throughout. The Potency result with DIV14, in the test with DIV17, in the test with ECU, with N140, in the test on P93_24 and in the test on PAD was “inactive” in each case. Besides, the Potency result in the test with SC27B and in the test with TAB165 was “inactive” throughout.

With `C[C@@H](Cc1ccc(O)cc1)NC[C@@H](O)c1cc(O)cc(O)c1`, the Potency entry with AA1029, in the test on ATS95, in the test with C2A, with CP211, with CP215 and in the test with CP217 was “inactive” each time. The Potency result with CP256, in the test with CP262, with CP266, in the test with CP269, with CP325 and in the test on CP329 was “inactive” throughout. Further, the Potency entry in the test on DIV14, in the test with DIV17, in the test on ECU, in the test with N140, with P93_24 and in the test with PAD was “inactive” throughout. Besides, the Potency entry in the test with SC27B and with TAB165 was “inactive” each time.

`C=C[C@@H]1CN2CC[C@H]1C[C@H]2[C@H](O)c1ccnc2ccccc12`: the Potency with AA1029 was 891 nM (active); in the test on ATS95, 447 nM (active); with C2A, 1.41 µM (active); in the test on CP211, 953 nM (active); with CP215, 757 nM (active); with CP217, 1.26 µM (active). The Potency was 1.12 µM (active) with CP256; 379 nM (active) with CP262; 1.51 µM (active) in the test on CP266; 1.07 µM (active) in the test on CP269; 675 nM (active) in the test on CP325; 1.51 µM (active) in the test on CP329. Moreover, the Potency with DIV14 was 426 nM (active); in the test on DIV17, 379 nM (active); in the test on ECU, 199 nM (active); with N140, 794 nM (active); with P93_24, 447 nM (active); in the test with PAD it was 501 nM (active). The Potency in the test with SC27B was 1 µM (active); with TAB165, 355 nM (active).
